Test [1] can be described thus: qHTS assay to identify small molecule antagonists of the glucocorticoid receptor (GR) signaling pathway - cell viability counter screen (AID 720693; further: nearly all actives have a fitted effect of over 55% in size). (Quantitative high-throughput screening tests each substance at several concentrations.)
The nature of test [2]: qHTS assay for identifying genotoxic compounds that show differential cytotoxicity against isogenic chicken DT40 cell lines with known DNA damage response pathways - wild type cell line (AID 743012). Further: nearly all actives have a fitted effect of over 60% in size. Further: potency means the concentration at half of the fitted maximal effect. In a few lines: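 Using parental DT40 (300 cells/well), compounds delivered in DMSO incubate 40 h at 37 C/5% CO2. CellTiter-Glo reagent then stands 30 min at room temperature, and luminescence gives cell viability.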

Test [3] can be described thus: qHTS assay for identifying genotoxic compounds that show differential cytotoxicity against isogenic chicken DT40 cell lines with known DNA damage response pathways - Rad54/Ku70 mutant cell line (AID 743015). Further: nearly all actives have a fitted effect of over 60% in size. Further: potency means the concentration at half of the fitted maximal effect.
Test [4] can be described thus: qHTS assay to identify small molecule antagonists of the androgen receptor (AR) signaling pathway using the MDA cell line - cell viability counter screen (AID 743041; further: nearly all actives have a fitted effect of over 45% in size). In a few lines:
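MDA-kb2 AR-luc human breast carcinoma cells (MMTV-luciferase, AR/GR responsive) were treated with compounds plus R1881 agonist for 16 h at 37 °C. Viability was read as CellTiter-Fluor fluorescence in the same wells as the reporter assay.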

A short description of test [5]: qHTS assay to identify small molecule antagonists of the thyroid receptor (TR) signaling pathway - cell viability counter screen (AID 743064). Further: nearly all actives have a fitted effect of over 50% in size. Further: potency means the concentration at half of the fitted maximal effect. In a few lines:
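In-well cytotoxicity read by CellTiter-Fluor (30 min, 37 C) following 23.5 h exposure of GH3 cells bearing a TRE-luciferase sensor. Compounds were added alongside 1 nM (final) T3 to drive TR transactivation.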

A short description of test [6]: qHTS assay to identify small molecule antagonists of the thyroid receptor (TR) signaling pathway (AID 743065). Further: nearly all actives have a fitted effect of over 55% in size. Further: potency means the concentration at half of the fitted maximal effect. The procedure, abridged:
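GH3.TRE-Luc rat pituitary cells carrying two TR response elements driving luciferase were plated for 4 h, given compound plus 1 nM T3 (final), and incubated 23.5 h at 37 C. ONE-Glo luminescence measured reporter inhibition; CellTiter-Fluor fluorescence tracked cytotoxicity.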

Test [7] relates to thyroid hormone receptor (rat, GH3 cells). Kind of test: qHTS assay to identify small molecule agonists of the thyroid receptor (TR) signaling pathway (AID 743066; calls by dose curve).
For test [8], the target named is Estrogen receptor (Homo sapiens) (UniProt P03372). Kind of test: qHTS assay to identify small molecule antagonists of the estrogen receptor alpha (ER-alpha) signaling pathway (AID 743069; active means well fitted curve in the direction sought with a large enough effect in the signal ratio in the repeat runs, not every such curve was filed as active; the % refers to the signal ratio). The procedure, abridged:
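HEK293 cells stably carrying an ER-alpha-UAS-bla beta-lactamase reporter were pre-cultured overnight in 2% charcoal-stripped FBS medium. Test compounds in DMSO were added together with 17beta-estradiol for 18 hr at 37C. Read-out was fluorescence after 2 hr with LiveBLAzer B/G FRET substrate at room temperature.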

Test [9] is described as follows: qHTS assay to identify small molecule antagonists of the estrogen receptor alpha (ER-alpha) signaling pathway - cell viability counter screen (AID 743074; calls by dose curve; further: nearly all actives have a fitted effect of over 45% in size).
Test [10] concerns the target Estrogen receptor (Homo sapiens) (UniProt P03372). Kind of test: qHTS assay to identify small molecule agonists of the estrogen receptor alpha (ER-alpha) signaling pathway (AID 743075; calls by dose curve).
The target is the same in test [11]. Nature of the test: qHTS assay to identify small molecule agonists of the estrogen receptor alpha (ER-alpha) signaling pathway using the BG1 cell line (AID 743079). Further: nearly all actives have a fitted effect of over 20% in size.
Test [12] can be described thus: qHTS assay to identify small molecule antagonists of the estrogen receptor alpha (ER-alpha) signaling pathway using the BG1 cell line (AID 743080; calls by dose curve;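 further: BG1 cells stimulated with 17beta-estradiol alongside compound; nearly all actives have a fitted effect of over 25% in size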; further: potency means the concentration at half of the fitted maximal effect). The procedure, abridged:
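BG1-Luc-4E2 cells (endogenous full-length ER-alpha, stable 4×ERE-luciferase) were starved 5 days in phenol-red-free medium with 10% charcoal-stripped FBS, plated 24 h, then given compound plus 17beta-estradiol for 21.5 h at 37 C; ONE-Glo luminescence read after 30 min.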

The nature of test [13]: qHTS assay to identify small molecule antagonists of the estrogen receptor alpha (ER-alpha) signaling pathway using the BG1 cell line - cell viability counter screen (AID 743081).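 Further: compound given together with 17beta-estradiol as the ER stimulus; series mostly up to about 70 µM; nearly all actives have a fitted effect of over 45% in size.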
Another test has as its target Aromatase (Homo sapiens) (UniProt P11511). Nature of the test: qHTS assay to identify aromatase inhibitors (AID 743083). Further: series mostly up to about 70 µM; nearly all actives have a fitted effect of over 55% in size.
The nature of test [14]: qHTS assay to identify small molecule antagonists of the androgen receptor (AR) signaling pathway - cell viability counter screen (AID 743033; further: nearly all actives have a fitted effect of over 45% in size).
The nature of test [15]: qHTS assay for identifying genotoxic compounds that show differential cytotoxicity against isogenic chicken DT40 cell lines with known DNA damage response pathways - Rev3 mutant cell line (AID 743014). Further: nearly all actives have a fitted effect of over 55% in size. Further: potency means the concentration at half of the fitted maximal effect.
The target of test [16] is Androgen receptor (Homo sapiens) (UniProt P10275). Kind of test: qHTS assay to identify small molecule antagonists of the androgen receptor (AR) signaling pathway (AID 743035; active means well fitted inhibition curve with a large enough effect in the signal ratio in the repeat runs, not every such curve was filed as active; the % refers to the signal ratio). In a few lines:
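Using qHTS, AR-UAS-bla GripTite HEK293 cells received compound, then R1881, and were cultured 16 h at 37C/5% CO2 before a 2 h room-temperature LiveBLAzer B/G FRET substrate step and fluorescence measurement.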

The target is the same in test [17]. Kind of test: qHTS assay to identify small molecule agonists of the androgen receptor (AR) signaling pathway (AID 743036; active means well fitted activation curve with a large enough effect in the signal ratio in the repeat runs, with a control signal flat, not every such curve was filed as active; the % refers to the signal ratio). In a few lines:
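Activation was read as beta-lactamase FRET signal from LiveBLAzer B/G substrate, added for 2 h at room temperature. Before that, GeneBLAzer AR-UAS-bla GripTite (HEK293) cells had 16 h compound exposure at 37C.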

For test [18] the target is unchanged. Nature of the test: qHTS assay to identify small molecule agonists of the androgen receptor (AR) signaling pathway using the MDA cell line (AID 743040; further: nearly all actives have a fitted effect of over 20% in size). In a few lines: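 MDA-kb2 breast carcinoma cells stably carrying an MMTV-driven luciferase reporter (AR- and GR-responsive) were seeded and held 5 h at 37C, 0% CO2, then exposed to compounds in DMSO for 16 h. Luminescence was read 30 min after ONE-Glo addition.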

Test [19] has the same target. Kind of test: qHTS assay to identify small molecule antagonists of the androgen receptor (AR) signaling pathway using the MDA cell line (AID 743042; further: nearly all actives have a fitted effect of over 55% in size). The procedure, abridged: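 MDA-kb2 cells (human breast carcinoma, stably carrying an MMTV-luciferase reporter responsive to AR and GR) were plated at 3,000 cells/well and preincubated 5 hr at 37C, then given compound plus R1881 agonist for 16 h. ONE-Glo luminescence was read.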

The structures appear in SMILES notation. A number with no mark means an inactive call. Results filed as inconclusive are left out. Calls of active or inactive are those of the source. Unless noted, the call rests on the fitted dose curve; in most records, active means well fitted curve in the direction sought with a large enough effect in the repeat runs; inconclusive means weak or mixed curves; inactive means no such curve, though single readings can be large; an effect the other way counts as inactive or inconclusive.

Chain of Aromatase (Homo sapiens) (P11511 whole entry, looked up): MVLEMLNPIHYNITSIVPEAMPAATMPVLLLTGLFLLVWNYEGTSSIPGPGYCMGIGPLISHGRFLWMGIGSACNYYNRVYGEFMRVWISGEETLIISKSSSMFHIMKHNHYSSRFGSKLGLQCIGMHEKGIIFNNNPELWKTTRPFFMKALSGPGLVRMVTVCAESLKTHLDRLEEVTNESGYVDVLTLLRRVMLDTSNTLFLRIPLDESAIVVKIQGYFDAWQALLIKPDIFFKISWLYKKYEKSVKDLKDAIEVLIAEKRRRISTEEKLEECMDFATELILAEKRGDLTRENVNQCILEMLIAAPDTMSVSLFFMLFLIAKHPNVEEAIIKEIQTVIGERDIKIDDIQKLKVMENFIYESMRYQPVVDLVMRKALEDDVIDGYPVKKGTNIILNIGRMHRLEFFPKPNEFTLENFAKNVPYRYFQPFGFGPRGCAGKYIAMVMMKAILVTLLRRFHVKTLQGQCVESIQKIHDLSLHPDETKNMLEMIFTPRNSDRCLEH
Chain of Androgen receptor (Homo sapiens) (P10275 whole entry, looked up): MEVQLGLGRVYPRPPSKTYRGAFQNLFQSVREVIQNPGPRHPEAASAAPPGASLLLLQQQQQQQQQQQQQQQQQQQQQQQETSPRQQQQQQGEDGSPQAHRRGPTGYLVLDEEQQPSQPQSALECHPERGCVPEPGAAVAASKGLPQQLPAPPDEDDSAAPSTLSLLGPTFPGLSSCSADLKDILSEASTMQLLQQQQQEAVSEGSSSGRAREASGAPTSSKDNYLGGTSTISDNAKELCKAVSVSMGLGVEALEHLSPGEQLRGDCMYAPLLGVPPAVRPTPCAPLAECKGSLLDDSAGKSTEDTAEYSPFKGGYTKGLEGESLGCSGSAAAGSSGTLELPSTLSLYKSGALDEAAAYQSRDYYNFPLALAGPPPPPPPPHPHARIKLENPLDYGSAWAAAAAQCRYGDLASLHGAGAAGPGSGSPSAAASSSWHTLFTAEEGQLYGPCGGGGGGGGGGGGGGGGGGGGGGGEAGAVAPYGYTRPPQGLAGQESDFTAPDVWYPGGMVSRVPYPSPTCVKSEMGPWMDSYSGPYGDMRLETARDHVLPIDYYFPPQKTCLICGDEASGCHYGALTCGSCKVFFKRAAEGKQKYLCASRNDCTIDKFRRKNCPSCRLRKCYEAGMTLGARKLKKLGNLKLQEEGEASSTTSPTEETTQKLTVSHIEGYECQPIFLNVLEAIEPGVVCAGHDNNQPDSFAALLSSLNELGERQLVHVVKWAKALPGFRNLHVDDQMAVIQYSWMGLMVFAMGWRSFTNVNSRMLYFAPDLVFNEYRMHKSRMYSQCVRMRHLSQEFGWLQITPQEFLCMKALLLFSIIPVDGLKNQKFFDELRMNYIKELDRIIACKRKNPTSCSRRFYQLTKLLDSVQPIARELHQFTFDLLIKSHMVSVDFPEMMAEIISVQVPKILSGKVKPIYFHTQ
Chain of Estrogen receptor (Homo sapiens) (P03372 whole entry, looked up): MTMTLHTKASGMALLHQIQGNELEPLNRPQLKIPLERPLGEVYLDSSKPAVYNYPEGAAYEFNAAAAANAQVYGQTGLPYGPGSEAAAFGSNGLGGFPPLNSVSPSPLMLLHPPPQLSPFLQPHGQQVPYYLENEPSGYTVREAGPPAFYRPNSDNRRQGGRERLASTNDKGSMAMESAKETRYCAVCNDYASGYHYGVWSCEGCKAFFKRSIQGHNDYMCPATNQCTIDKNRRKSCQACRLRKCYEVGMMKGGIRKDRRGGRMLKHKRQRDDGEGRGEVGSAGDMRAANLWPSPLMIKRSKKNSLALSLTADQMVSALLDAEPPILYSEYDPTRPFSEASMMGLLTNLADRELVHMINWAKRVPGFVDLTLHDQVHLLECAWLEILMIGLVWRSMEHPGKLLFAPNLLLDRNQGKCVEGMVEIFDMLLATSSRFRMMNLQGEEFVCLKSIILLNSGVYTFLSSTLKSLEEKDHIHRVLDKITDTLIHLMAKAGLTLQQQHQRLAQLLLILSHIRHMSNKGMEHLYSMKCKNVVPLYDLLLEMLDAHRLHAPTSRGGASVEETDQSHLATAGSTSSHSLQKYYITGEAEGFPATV

With `CCNc1cc(O)ccc1C`, the Potency result in test [1], in [2], in test [3], in test [4], in [5] and in test [6] was “inactive” in each case. For the same compound, the Potency entry in test [7], in [8], in [9], in test [10], in [11] and in test [12] was “inactive” throughout. The Potency entry (in test [13]; with Aromatase (Homo sapiens)) was “inactive” each time.
As for `CN1C[C@H]2c3ccccc3Oc3ccc(Cl)cc3[C@@H]2C1`, the Potency result in [1], in test [14], in [4], in [8], in test [9] and in test [10] was “inactive” throughout. Besides, the Potency result in test [11], in [12] and in [13] was “inactive” each time. Moreover, the results for the Potency in test [2], in [3] and in test [5] were 26.6 µM (active), 29.8 µM (active) and 15 µM (active), respectively.
Turning to `OCCNCc1ccccc1`, the Potency result in test [1], in test [15], in test [3], in test [16], in test [17] and in [18] was “inactive” throughout. Also, the Potency result in test [19], in [5], in test [7], in [8], in test [9] and in [10] was “inactive” each time. For the same compound, the Potency entry (in test [11]; in test [12]; in test [13]; in the test with Aromatase (Homo sapiens)) was “inactive” each time.
For `CCCCCCc1ccc(-c2ccc(C#N)cc2)cc1`, the Potency entry in test [1], in test [2], in test [3], in [14], in test [4] and in test [5] was “inactive” each time. Also, the Potency result in test [6], in [7], in test [9] and in test [13] was “inactive” in each case.
Regarding `Cn1c(=O)cc(Oc2ccc(F)cc2F)c2cnc(NCC(C)(C)O)nc21`, the Potency result in [1], in [2], in test [14], in test [4], in test [5] and in test [6] was “inactive” each time. Also, the Potency result (in [7]; in [8]; in test [9]; in [10]; in test [13]; with Aromatase (Homo sapiens)) was “inactive” throughout. Besides, the Potency was 27.3 µM (active) in [3] and 19.3 µM (active) in [12].
Take `CCCCCCCCCCCCCCOS(=O)(=O)O`: the Potency result in test [1], in [2], in [4], in test [7], in test [8] and in test [9] was “inactive” each time. In addition, the Potency result (in [10]; in test [11]; in test [12]; in test [13]; in the test with Aromatase (Homo sapiens)) was “inactive” throughout. The Potency in test [6] was 48.6 µM (active).
In the case of `CCN(CC)CCNC(=O)c1cc(Br)c(N)cc1OC`, the Potency result in test [1], in [2], in test [3], in [14], in test [4] and in [5] was “inactive” throughout. Also, the Potency result in test [6], in test [7], in [9], in test [10], in test [11] and in test [12] was “inactive” each time. The Potency entry (in test [13]; with Aromatase (Homo sapiens)) was “inactive” each time.
Regarding `O=C(NCCO[N+](=O)[O-])c1cccnc1`, the Potency entry in test [1], in test [2], in test [3], in test [14], in test [4] and in test [5] was “inactive” throughout. Moreover, the Potency entry (in [6]; in [7]; in test [9]; in test [13]; in the test with Aromatase (Homo sapiens)) was “inactive” throughout.
As for `S=C([S-])NCCNC(=S)[S-].[Mn+2]`, the Potency entry (in test [1]; in test [14]; in test [4]; in test [6]; in test [7]; in the test with Aromatase (Homo sapiens)) was “inactive” in each case. Also, the Potency in test [2] and in test [3] was 61.1 µM (active) in each case.
Consider `OC(CN1CCC(Cc2ccc(F)cc2)CC1)c1ccc(Cl)cc1` (stereo not drawn), for which the Potency result in test [1], in [16], in test [17], in test [18], in [4] and in test [19] was “inactive” throughout. Also, the Potency entry (in test [7]; in test [9]; in test [13]; in the test with Aromatase (Homo sapiens)) was “inactive” in each case. Further, the Potency in test [15] was 1.68 µM (active); in test [3] it was 2.11 µM (active).
In the case of `CCCCCCCCCCO[C@@H]1O[C@H](CO)[C@@H](O)[C@H](O)[C@H]1O`, the Potency entry in [1], in test [4], in test [5], in [7], in test [9] and in [10] was “inactive” throughout. Further, the Potency entry (in test [11]; in [12]; in [13]; with Aromatase (Homo sapiens)) was “inactive” in each case. The Potency in [15] and in [3] was 61.1 µM (active) throughout.
`Cc1cc(N)c2cc(NC(=O)Nc3ccc4nc(C)cc(N)c4c3)ccc2n1`: the Potency entry in test [1], in [14], in test [17], in test [18], in test [7] and in [9] was “inactive” each time. The Potency entry (in test [13]; with Aromatase (Homo sapiens)) was “inactive” throughout. Besides, the Potency in [15] is 21.1 µM (active); in test [3], 16.8 µM (active); in test [5], 29.8 µM (active); in test [6], 29.8 µM (active).
Regarding `C[Si](C)(CCCN)O[Si](C)(C)CCCN`, the Potency entry in test [1], in test [2], in [14], in [4], in test [9] and in test [10] was “inactive” each time. The Potency result (in test [11]; in test [12]; with Aromatase (Homo sapiens)) was “inactive” each time.
In the case of `O=C(O)C1(C(=O)Nc2ccc(Cl)cc2Cl)CC1`, the Potency result in test [1], in test [18], in [19], in test [7], in test [10] and in test [11] was “inactive” throughout. The Potency result (in test [13]; with Aromatase (Homo sapiens)) was “inactive” each time. For the same compound, the Potency in test [2] is 61.1 µM (active); in test [15], 68.6 µM (active); in test [6], 68.6 µM (active).
For `CCOc1ccc(N)c([N+](=O)[O-])c1`, the Potency entry in test [1], in test [2], in [3], in [14], in [7] and in test [9] was “inactive” each time. Also, the Potency result (in test [10]; in [11]; in test [12]; in test [13]; with Aromatase (Homo sapiens)) was “inactive” each time.
On to `CCc1cc(C2=C(C(=O)O)N(c3ccccc3C(F)(F)F)S(=O)(=O)c3ccccc32)cc2c1OCO2`, for which the Potency result in test [1], in test [4], in test [6], in test [7] and in [9] was “inactive” in each case. The Potency in test [5] was 2.41 µM (active).
Turning to `COc1ccnc(CS(=O)c2nc3ccc(OC(F)F)cc3[nH]2)c1OC` (stereo not drawn), the Potency entry in test [1], in [14], in [5], in test [7], in test [9] and in test [10] was “inactive” in each case. Also, the Potency result (in test [12]; in test [13]; in the test with Aromatase (Homo sapiens)) was “inactive” throughout.

The values above are taken from PubChem BioAssay (Tox21).
